Assay results as given in ChEMBL document CHEMBL1961873, “Compounds: GSK PKIS; Assays: Nanosyn kinase panel” (2012).

Key:
[1] = target: Tyrosine-protein kinase receptor UFO (Homo sapiens) (UniProt P30530); details: at 1 µM
[2] = target: Tyrosine-protein kinase Blk (Homo sapiens) (UniProt P51451); details: at 0.1 µM
[3] = target: Tyrosine-protein kinase Blk (Homo sapiens) (UniProt P51451); details: at 1 µM
[4] = target: T1, Cytoplasmic tyrosine-protein kinase BMX (Homo sapiens) (UniProt P51813); details: at 0.1 µM
T1 sequence (whole entry): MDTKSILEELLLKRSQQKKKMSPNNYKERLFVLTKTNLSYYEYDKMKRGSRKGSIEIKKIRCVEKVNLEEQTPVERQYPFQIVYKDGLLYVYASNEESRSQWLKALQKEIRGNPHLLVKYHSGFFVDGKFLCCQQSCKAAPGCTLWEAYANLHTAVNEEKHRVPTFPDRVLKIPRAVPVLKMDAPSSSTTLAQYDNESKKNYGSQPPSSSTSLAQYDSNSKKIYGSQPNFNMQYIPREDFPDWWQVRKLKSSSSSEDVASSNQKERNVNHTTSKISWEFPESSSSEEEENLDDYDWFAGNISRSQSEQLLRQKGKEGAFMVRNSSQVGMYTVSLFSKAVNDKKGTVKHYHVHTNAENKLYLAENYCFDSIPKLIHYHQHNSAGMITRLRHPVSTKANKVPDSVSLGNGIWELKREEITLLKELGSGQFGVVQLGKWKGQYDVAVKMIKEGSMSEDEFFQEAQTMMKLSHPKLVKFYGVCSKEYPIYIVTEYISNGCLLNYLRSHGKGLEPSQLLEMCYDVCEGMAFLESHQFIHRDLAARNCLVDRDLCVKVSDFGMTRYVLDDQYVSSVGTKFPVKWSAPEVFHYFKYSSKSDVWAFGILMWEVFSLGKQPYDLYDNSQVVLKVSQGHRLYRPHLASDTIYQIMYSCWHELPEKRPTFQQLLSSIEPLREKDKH

[5] = target: T1, Cytoplasmic tyrosine-protein kinase BMX (Homo sapiens); details: at 1 µM
[6] = target: Protein-tyrosine kinase 6 (Homo sapiens) (UniProt Q13882); details: at 0.1 µM
[7] = target: Protein-tyrosine kinase 6 (Homo sapiens) (UniProt Q13882); details: at 1 µM
[8] = target: Tyrosine-protein kinase BTK (Homo sapiens) (UniProt Q06187); details: at 0.1 µM
[9] = target: Tyrosine-protein kinase BTK (Homo sapiens) (UniProt Q06187); details: at 1 µM
[10] = target: Tyrosine-protein kinase CSK (Homo sapiens) (UniProt P41240); details: at 0.1 µM
[11] = target: Tyrosine-protein kinase CSK (Homo sapiens) (UniProt P41240); details: at 1 µM
[12] = target: T2, Discoidin domain-containing receptor 2 (Homo sapiens) (UniProt Q16832); details: at 0.1 µM
T2 sequence (whole entry): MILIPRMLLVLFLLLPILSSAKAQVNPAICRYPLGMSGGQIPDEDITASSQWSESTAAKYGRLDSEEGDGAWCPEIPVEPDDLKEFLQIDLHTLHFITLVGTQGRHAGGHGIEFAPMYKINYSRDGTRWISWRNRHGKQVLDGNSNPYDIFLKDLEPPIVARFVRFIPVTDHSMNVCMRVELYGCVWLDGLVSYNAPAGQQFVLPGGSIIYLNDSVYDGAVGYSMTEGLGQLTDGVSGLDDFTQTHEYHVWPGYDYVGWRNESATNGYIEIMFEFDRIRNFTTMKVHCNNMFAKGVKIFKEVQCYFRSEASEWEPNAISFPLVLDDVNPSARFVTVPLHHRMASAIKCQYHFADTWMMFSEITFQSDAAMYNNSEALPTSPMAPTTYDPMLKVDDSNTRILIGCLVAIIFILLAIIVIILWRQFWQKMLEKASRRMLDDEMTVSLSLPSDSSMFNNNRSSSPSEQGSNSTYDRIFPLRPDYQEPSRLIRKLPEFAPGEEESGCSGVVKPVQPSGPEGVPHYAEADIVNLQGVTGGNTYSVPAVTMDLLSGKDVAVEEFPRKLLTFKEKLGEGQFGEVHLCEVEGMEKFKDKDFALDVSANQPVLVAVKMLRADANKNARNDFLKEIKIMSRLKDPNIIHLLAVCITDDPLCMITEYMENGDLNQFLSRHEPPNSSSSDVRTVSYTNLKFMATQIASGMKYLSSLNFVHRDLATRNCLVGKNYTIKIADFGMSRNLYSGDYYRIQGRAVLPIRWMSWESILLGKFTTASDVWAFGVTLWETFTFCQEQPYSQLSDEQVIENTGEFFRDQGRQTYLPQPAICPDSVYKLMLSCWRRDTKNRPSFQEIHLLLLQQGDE

[13] = target: T2, Discoidin domain-containing receptor 2 (Homo sapiens); details: at 1 µM
[14] = target: Epidermal growth factor receptor (Homo sapiens) (UniProt P00533); details: at 0.1 µM
[15] = target: Epidermal growth factor receptor (Homo sapiens) (UniProt P00533); details: at 1 µM
[16] = tested on: Epidermal growth factor receptor (Homo sapiens), P00533 [L858R]; details: at 0.1 µM
[17] = tested on: Epidermal growth factor receptor (Homo sapiens), P00533 [L858R]; details: at 1 µM
[18] = tested on: Epidermal growth factor receptor (Homo sapiens), P00533 [L861Q]; details: at 0.1 µM
[19] = tested on: Epidermal growth factor receptor (Homo sapiens), P00533 [L861Q]; details: at 1 µM
[20] = tested on: Epidermal growth factor receptor (Homo sapiens), P00533 [T790M]; details: at 0.1 µM
Sequence of Epidermal growth factor receptor (Homo sapiens), P00533 [T790M] (P00533 whole entry T790M): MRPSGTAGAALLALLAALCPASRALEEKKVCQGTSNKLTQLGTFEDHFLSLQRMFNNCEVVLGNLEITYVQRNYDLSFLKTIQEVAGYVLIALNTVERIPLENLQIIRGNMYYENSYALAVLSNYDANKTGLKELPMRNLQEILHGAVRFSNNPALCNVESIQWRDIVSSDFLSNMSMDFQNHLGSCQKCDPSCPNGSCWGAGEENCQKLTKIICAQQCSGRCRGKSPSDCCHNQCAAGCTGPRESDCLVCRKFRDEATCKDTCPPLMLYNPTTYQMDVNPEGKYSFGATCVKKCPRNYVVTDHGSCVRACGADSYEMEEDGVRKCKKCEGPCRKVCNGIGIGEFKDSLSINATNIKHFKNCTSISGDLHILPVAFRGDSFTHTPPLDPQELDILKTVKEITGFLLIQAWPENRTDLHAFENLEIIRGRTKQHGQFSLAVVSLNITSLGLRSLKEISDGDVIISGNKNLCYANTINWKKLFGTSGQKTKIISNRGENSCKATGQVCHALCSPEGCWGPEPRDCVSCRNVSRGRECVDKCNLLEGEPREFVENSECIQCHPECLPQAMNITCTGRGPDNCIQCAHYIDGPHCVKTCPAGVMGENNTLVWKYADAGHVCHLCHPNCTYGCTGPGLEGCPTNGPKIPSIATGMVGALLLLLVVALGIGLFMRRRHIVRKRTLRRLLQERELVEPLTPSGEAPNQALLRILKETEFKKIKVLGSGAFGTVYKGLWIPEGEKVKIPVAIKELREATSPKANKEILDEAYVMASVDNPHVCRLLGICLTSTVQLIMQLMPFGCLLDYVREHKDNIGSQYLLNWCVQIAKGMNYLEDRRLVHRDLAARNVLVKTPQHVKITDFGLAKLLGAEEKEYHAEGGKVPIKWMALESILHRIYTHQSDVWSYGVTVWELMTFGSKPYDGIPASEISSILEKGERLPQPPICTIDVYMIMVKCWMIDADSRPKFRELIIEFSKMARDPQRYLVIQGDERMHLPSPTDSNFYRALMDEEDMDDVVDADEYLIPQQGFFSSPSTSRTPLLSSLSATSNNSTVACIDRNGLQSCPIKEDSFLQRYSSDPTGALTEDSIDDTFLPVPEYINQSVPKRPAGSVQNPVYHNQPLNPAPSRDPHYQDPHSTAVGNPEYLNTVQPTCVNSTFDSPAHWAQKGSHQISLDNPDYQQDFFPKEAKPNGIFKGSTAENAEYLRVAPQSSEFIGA

Sequence of Tyrosine-protein kinase BTK (Homo sapiens) (Q06187 whole entry): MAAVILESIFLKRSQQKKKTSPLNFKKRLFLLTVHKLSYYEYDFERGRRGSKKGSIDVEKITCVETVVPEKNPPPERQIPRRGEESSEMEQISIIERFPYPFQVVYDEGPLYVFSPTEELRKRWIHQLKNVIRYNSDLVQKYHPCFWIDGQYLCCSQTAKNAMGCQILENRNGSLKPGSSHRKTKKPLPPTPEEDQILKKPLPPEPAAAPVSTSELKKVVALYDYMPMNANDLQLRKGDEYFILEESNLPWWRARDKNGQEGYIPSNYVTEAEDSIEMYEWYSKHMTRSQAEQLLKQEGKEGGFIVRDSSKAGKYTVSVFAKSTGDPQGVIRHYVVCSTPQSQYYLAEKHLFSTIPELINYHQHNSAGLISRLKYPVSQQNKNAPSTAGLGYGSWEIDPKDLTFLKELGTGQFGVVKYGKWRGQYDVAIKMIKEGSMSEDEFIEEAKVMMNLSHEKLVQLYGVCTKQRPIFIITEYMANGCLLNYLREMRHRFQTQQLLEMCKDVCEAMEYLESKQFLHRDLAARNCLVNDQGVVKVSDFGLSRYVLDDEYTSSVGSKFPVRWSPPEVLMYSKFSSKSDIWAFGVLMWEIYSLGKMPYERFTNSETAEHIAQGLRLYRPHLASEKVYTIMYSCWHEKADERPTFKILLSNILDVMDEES
Sequence of Tyrosine-protein kinase CSK (Homo sapiens) (P41240 2-450 limits assumed): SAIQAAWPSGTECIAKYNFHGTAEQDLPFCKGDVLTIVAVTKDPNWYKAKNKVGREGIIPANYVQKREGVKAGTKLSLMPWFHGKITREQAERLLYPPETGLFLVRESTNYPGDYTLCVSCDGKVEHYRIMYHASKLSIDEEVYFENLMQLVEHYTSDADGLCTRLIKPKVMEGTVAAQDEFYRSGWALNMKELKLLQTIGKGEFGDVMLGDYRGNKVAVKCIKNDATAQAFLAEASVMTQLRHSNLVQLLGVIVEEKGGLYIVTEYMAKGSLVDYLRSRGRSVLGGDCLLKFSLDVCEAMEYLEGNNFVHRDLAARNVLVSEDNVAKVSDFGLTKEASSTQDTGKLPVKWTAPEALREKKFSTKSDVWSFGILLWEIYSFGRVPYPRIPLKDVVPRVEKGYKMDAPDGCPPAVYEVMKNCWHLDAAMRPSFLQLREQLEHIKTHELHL
Sequence of Tyrosine-protein kinase receptor UFO (Homo sapiens) (P30530 whole entry): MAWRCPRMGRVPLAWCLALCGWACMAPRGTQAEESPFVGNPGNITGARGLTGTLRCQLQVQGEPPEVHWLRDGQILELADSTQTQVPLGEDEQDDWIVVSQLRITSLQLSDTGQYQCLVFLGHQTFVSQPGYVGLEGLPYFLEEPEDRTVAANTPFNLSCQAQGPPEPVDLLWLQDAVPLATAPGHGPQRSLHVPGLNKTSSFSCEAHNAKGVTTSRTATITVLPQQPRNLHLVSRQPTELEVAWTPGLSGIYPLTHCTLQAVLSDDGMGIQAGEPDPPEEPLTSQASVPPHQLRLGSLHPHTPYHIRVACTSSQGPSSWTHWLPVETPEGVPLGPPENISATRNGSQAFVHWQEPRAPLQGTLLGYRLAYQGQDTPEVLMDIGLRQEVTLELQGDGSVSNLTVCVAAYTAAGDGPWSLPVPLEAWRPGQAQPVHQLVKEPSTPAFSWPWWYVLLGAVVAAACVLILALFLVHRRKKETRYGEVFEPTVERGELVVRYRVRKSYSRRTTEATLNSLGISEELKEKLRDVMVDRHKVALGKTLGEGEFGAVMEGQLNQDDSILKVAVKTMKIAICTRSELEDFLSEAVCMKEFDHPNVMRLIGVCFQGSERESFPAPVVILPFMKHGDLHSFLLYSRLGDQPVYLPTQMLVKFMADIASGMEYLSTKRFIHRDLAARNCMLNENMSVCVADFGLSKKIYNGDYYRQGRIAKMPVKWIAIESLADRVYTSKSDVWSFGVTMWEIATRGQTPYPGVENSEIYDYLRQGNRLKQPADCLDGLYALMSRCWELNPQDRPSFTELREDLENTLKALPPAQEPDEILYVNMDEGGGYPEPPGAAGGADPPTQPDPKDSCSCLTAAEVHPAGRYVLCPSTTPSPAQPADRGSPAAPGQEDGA
Sequence of Epidermal growth factor receptor (Homo sapiens), P00533 [L861Q] (P00533 whole entry L861Q): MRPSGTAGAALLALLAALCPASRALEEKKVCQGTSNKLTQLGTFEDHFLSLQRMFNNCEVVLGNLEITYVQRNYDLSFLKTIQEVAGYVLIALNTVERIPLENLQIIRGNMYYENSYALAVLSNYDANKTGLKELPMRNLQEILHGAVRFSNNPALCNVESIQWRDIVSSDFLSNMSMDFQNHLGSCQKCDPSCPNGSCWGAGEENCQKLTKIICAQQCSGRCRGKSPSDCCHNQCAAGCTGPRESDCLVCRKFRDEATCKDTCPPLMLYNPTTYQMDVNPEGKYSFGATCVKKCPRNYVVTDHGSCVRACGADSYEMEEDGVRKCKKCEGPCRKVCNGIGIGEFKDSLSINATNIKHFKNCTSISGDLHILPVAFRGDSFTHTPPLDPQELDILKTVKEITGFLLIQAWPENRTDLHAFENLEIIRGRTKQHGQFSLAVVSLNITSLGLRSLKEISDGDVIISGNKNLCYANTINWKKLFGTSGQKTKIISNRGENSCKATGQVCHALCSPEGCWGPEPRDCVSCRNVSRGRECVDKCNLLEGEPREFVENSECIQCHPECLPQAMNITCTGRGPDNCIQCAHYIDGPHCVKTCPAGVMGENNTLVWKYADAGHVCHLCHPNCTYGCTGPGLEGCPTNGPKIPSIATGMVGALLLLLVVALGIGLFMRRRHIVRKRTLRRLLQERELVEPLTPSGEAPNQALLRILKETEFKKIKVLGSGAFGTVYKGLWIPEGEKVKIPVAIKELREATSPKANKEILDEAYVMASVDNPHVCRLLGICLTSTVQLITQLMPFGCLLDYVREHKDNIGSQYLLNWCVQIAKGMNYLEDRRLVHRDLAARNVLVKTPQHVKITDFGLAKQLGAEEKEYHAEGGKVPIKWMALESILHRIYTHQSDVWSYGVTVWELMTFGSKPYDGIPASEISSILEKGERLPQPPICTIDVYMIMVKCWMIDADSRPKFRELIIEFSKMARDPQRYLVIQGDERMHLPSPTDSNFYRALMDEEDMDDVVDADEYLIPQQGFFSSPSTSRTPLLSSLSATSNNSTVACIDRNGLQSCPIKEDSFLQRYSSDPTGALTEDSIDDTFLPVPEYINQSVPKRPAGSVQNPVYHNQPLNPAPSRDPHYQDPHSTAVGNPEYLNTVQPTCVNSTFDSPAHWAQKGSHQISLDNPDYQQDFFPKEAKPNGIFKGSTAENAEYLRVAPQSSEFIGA
Sequence of Tyrosine-protein kinase Blk (Homo sapiens) (P51451 2-505 limits assumed): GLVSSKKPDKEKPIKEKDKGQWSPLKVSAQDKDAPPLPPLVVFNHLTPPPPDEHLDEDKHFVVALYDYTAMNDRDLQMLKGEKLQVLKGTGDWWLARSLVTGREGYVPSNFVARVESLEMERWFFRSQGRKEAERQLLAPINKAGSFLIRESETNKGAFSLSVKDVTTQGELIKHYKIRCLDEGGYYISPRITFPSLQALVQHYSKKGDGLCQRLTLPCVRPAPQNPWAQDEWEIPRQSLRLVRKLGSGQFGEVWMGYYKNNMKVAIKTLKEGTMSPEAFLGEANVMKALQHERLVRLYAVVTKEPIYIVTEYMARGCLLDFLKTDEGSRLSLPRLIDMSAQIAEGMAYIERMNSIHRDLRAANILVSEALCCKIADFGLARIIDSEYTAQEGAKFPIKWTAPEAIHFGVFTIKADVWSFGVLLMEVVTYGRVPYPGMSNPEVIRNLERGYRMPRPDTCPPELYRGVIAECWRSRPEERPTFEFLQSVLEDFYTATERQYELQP

SMILES | inhibition [1] | inhibition [2] | inhibition [3] | inhibition [4] | inhibition [5] | inhibition [6] | inhibition [7] | inhibition [8] | inhibition [9] | inhibition [10] | inhibition [11] | inhibition [12] | inhibition [13] | inhibition [14] | inhibition [15] | inhibition [16] | inhibition [17] | inhibition [18] | inhibition [19] | inhibition [20]
Fc1cccc(COc2ccc(Nc3ncncc3C#Cc3ccccc3)cc2Cl)c1 | -6.13% | 3.22% | 3.19% | -2.36% | 5.09% | 6.04% | 7.36% | 1.18% | 0.79% | 2.79% | 6.87% | 1.28% | 1.92% | 23.9% | 72.5% | 3.93% | 21.7% | 16.6% | 30.2% | 3.89%
COc1ccc2ncn(-c3cc(O[C@H](C)c4ccccc4C(F)(F)F)c(C(N)=O)s3)c2c1 | 1.8% | -0.74% | 2.3% | -0.1% | 1.93% | -0.2% | -0.61% | -0.76% | -0.74% | -1.23% | -2.18% | -0.82% | -2.22% | 0.37% | 2.93% | -1.19% | 1.03% | -0.87% | 0.54% | -1.45%
c1cnn2ncc(-c3ccnc(NCCCN4CCOCC4)n3)c2c1 | -4.37% | 1.7% | 2.58% | -0.07% | 2.01% | 2.34% | 3.25% | -1.19% | -2.44% | 5.75% | 1.9% | 2.03% | 1.44% | -0.42% | 0.23% | 3.41% | 1.28% | 1.28% | 0.79% | 0.73%
Fc1ccc(Nc2nccc(-c3c(-c4ccc(C(F)(F)F)cc4)nn4ncccc34)n2)cc1F | -7.82% | 2.43% | 2.03% | 0.77% | 5.09% | 3.39% | 0.92% | 1.62% | 0.94% | 1.84% | 0.02% | 0.84% | 1.01% | -6.64% | 2.88% | 4.49% | 2.96% | 2.39% | -0.05% | 2.44%
COC(=O)Nc1nc2ccc(Oc3ccc(NC(=O)Nc4cc(C(F)(F)F)ccc4F)cc3)cc2s1 | 46.6% | 0.64% | 3.2% | 0.05% | 2.68% | 1.06% | 0.36% | -0.69% | -0.85% | 4.36% | 33.4% | 62.7% | 83.6% | 1.66% | 3.16% | -2.69% | 2.24% | -1.23% | 1.41% | 0.17%
Cc1cc(O)cc(C)c1/C=C/c1cncc(C(=O)OC(C)(C)C)c1 | -3.72% | 4.36% | 21.7% | 9.3% | 47.3% | 18.1% | 67.5% | 0.92% | 12.8% | 7.62% | 32.9% | 1.51% | 2.49% | 1.62% | 5.14% | 3.7% | 17% | 2.25% | 4.72% | 0.92%
CS(=O)(=O)Nc1ccc(-c2cc(-c3ccccc3)cc(C(N)=O)c2N)cc1 | -0.04% | 0% | 4.17% | 1.21% | 0.72% | 0.76% | 3.55% | -2.25% | -2.03% | 1.18% | 1.29% | -0.17% | 1.14% | 11.5% | 17.2% | 1.51% | 1.89% | 0.77% | 5.17% | -0.83%
